Measured values from PubChem BioAssay (Tox21).
Where “and” joins values, the source holds several entries; their conditions need not be identical. Identical values can stand only once. Results filed as inconclusive are left out. Entries that show only a call come without a potency. Some compounds were tested as several samples or in several runs, with calls that do not always agree. Calls of active or inactive are those of the source. Unless noted, the call rests on the fitted dose curve; in most records, active means well fitted curve in the direction sought with a large enough effect in the repeat runs; inconclusive means weak or mixed curves; inactive means no such curve, though single readings can be large; an effect the other way counts as inactive or inconclusive.

Legend:
[1] = molecular target: Thyrotropin receptor (Homo sapiens) (UniProt P16473); assay: qHTS assay to identify small molecule antagonists of the thyroid stimulating hormone receptor (TSHR) signaling pathway (AID 1259385; calls by dose curve; further: nearly all actives have a fitted effect of over 20% in size)
Chain of Thyrotropin receptor (Homo sapiens) (P16473 whole entry, looked up): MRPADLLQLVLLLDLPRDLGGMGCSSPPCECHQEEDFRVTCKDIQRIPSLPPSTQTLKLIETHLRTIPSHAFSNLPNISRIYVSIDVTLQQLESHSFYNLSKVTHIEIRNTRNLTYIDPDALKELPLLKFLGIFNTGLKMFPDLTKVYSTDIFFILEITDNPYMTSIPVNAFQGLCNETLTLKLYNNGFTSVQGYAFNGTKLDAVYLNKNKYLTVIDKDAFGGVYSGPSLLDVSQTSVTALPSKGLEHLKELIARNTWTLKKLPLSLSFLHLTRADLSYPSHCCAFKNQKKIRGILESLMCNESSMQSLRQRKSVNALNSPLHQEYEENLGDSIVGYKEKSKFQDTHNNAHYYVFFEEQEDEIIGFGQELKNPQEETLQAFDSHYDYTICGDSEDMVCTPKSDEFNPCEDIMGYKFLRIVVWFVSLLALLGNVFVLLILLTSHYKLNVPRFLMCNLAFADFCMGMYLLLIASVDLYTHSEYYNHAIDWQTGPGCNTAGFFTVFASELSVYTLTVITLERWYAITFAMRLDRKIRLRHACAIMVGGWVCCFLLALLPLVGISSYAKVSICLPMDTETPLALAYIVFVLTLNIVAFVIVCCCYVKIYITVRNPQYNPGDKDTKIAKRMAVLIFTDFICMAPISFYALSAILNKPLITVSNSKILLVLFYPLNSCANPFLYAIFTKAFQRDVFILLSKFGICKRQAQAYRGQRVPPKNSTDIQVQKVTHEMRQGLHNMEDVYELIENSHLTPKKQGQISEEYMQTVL
How it was run: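 TSHR-HEK293 cells were plated and held 18 h at 37C/5% CO2, then given compound plus Ro20-1724 and stimulated with TSH at 1.5 ng/mL final. After 30 min at room temperature, cAMP was detected with cAMP-d2/anti-cAMP-cryptate (1 h) by fluorescence.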

[2] = qHTS assay to identify small molecule agonists of the estrogen receptor alpha (ER-alpha) signaling pathway in the presence of an antagonist - cell viability counter screen (AID 1259386);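 further: cells exposed to compounds for 22 h at 37 °C before the viability read; nearly all actives have a fitted effect of over 30% in size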; further: potency means the concentration at half of the fitted maximal effect
How it was run: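 Read-out: CellTiter-Fluor fluorescence after 1hr reagent incubation, measured in the same wells as the luciferase readout. VM7Luc4E2 cells were exposed to 15 compound concentrations with 10.0nM ICI-182,780 for 22hr at 37C.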

[3] = qHTS assay to identify small molecule antagonists of the progesterone receptor (PR) signaling pathway - cell viability counter screen (AID 1346798); further: nearly all actives have a fitted effect of over 50% in size; further: potency means the concentration at half of the fitted maximal effect
How it was run: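 ATP content as viability readout: CellTiter-Glo luminescence, 30 min room temperature, in PR-UAS-bla HEK293T cells after 16 hr compound/R5020 treatment at 37C and 5% CO2.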

[4] = qHTS assay to identify small molecule agonists of the progesterone receptor (PR) signaling pathway - cell viability counter screen (AID 1346799; calls by dose curve; further: nearly all actives have a fitted effect of over 45% in size; further: potency means the concentration at half of the fitted maximal effect)
How it was run: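 Cytotoxicity in PR-bla HEK293T cells: 16 h compound, 37C; CellTiter-Glo added post-FRET read; luminescence after 30 min RT.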

[5] = qHTS assay to identify small molecule antagonists of the TGF-beta/Smad signaling pathway - cell viability counter screen (AID 1346824); further: nearly all actives have a fitted effect of over 50% in size
How it was run: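 SBE-bla HEK 293T cells were plated overnight at 37 C, then given compounds in DMSO plus TGF-beta1 (added as 0.25 ng/mL solution) for 5 hr. After the bla read, CellTiter-Glo was added to the same wells and luminescence read after 30 min at room temperature.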

[6] = qHTS assay to identify small molecule agonists of the TGF-beta/Smad signaling pathway - cell viability counter screen (AID 1346829); further: top concentration of the series differs between compounds; nearly all actives have a fitted effect of over 45% in size
How it was run: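 Same-well cytotoxicity: CellTiter-Glo added after the 2 hr room-temperature beta-lactamase substrate step, luminescence measured 30 min later; cells had 5 hr of compound at 37 C.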

[7] = qHTS assay to identify small molecule agonists of the TGF-beta/Smad signaling pathway (AID 1346859; active means well fitted activation curve with a large enough effect in the signal ratio in the repeat runs, not every such curve was filed as active; the % refers to the signal ratio; further: series mostly up to about 77 µM)
How it was run: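 Stable Smad binding element-beta-lactamase HEK 293T cells; 5 hr compound exposure at 37 C under 5% CO2; 2 hr room-temperature substrate step; fluorescence excited at 405 nm, collected at 460 nm and 530 nm.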

[8] = Human pregnane X receptor (PXR) small molecule agonists, qHTS cell viability counter screen (AID 1346977); further: nearly all actives have a fitted effect of over 50% in size; further: potency means the concentration at half of the fitted maximal effect
How it was run: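 Readout is CellTiter-Fluor fluorescence from PXR-Luc HepG2 cells. Plated cells rested 5hr, then were treated with compounds for 24hr at 37C and 5% CO2, with reagent present during the last hour.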

[9] = Caspase-3/7 induction in HepG2 cells by small molecules, qHTS assay (AID 1346978); further: nearly all actives have a fitted effect of over 15% in size
How it was run: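 Wild-type HepG2 cells (2,000/well) were settled 5 h at 37 C, 5% CO2, then exposed to compounds in DMSO for 17 h. Caspase-3/7 activity was read by luminescence 30 min after adding Caspase-Glo 3/7 reagent at room temperature.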

[10] = Caspase-3/7 induction in CHO-K1 cells by small molecules, qHTS cell viability counter screen (AID 1346979); further: nearly all actives have a fitted effect of over 35% in size; further: potency means the concentration at half of the fitted maximal effect
How it was run: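 To flag cytotoxic compounds, treated CHO-K1 wild-type cells were given CellTiter-Fluor at 16hr and read fluorescently after 1hr at 37C; the caspase-3/7 luminescence was measured in these same wells.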

[11] = Caspase-3/7 induction in CHO-K1 cells by small molecules, qHTS assay (AID 1346980); further: nearly all actives have a fitted effect of over 15% in size
How it was run: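 Wild-type cells were seeded at 1,500 per well and settled 5 hr at 37 C, 5% CO2, then exposed to DMSO-dissolved compounds for 17 hr. Caspase-Glo 3/7 reagent was added, and luminescence was read after 30min at room temperature.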

[12] = Caspase-3/7 induction in HepG2 cells by small molecules, qHTS cell viability counter screen (AID 1346981); further: nearly all actives have a fitted effect of over 30% in size; further: potency means the concentration at half of the fitted maximal effect
How it was run: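 Fluorescence read-out of live-cell protease activity (CellTiter-Fluor) after 1 hr with reagent. This was measured in the same wells as the caspase-3/7 luminescence, on HepG2 cells exposed to DMSO-dissolved compounds for 16 hr at 37 C.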

[13] = molecular target: Nuclear receptor subfamily 1 group I member 2 (Homo sapiens) (UniProt O75469); assay: Human pregnane X receptor (PXR) small molecule agonists, qHTS assay (AID 1346982); further: nearly all actives have a fitted effect of over 35% in size; further: potency means the concentration at half of the fitted maximal effect
Chain of Nuclear receptor subfamily 1 group I member 2 (Homo sapiens) (O75469 whole entry, looked up): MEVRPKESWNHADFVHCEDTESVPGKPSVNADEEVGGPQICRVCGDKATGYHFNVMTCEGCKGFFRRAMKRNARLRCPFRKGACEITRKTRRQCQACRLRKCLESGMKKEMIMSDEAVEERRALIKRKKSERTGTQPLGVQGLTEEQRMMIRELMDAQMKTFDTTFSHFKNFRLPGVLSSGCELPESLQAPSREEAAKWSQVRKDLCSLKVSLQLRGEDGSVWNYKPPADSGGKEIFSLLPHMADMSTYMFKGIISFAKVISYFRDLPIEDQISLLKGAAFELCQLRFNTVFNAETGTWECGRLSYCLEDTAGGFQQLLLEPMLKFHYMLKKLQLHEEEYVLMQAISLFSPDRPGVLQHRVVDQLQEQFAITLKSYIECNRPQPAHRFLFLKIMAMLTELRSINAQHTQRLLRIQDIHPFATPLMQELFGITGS
How it was run: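 HepG2 PXR-Luc reporter line, 5% charcoal-stripped FBS; 5 hr pre-incubation, compound (DMSO) 24 hr at 37 C/5% CO2; ONE-Glo 30 min RT; luminescence read-out.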

[14] = molecular target: Nuclear receptor subfamily 1 group I member 2 (Rattus norvegicus) (UniProt Q9R1A7); assay: Rat pregnane X receptor (rPXR) activation by small molecules, qHTS assay (AID 1346983); conditions: rPXR luciferase reporter cells, One-Glo luminescence, 24 h; max activation: stronger effect = higher value; further: nearly all actives have a fitted effect of over 20% in size
Chain of Nuclear receptor subfamily 1 group I member 2 (Rattus norvegicus) (Q9R1A7 whole entry, looked up): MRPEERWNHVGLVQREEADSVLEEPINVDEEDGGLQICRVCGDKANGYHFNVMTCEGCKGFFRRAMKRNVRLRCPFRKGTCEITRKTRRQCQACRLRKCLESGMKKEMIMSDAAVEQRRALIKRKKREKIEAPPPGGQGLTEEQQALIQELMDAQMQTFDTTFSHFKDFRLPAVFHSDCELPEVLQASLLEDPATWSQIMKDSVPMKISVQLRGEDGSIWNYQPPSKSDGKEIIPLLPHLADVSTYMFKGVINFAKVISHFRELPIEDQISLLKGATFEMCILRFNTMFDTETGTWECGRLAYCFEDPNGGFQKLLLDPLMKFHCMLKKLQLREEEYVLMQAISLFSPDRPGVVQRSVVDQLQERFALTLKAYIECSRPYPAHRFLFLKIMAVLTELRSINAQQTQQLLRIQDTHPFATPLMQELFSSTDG
How it was run: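 Cell-based rPXR luciferase reporter assay, 2,000 cells per well, rested 5hr at 37 C before compound addition in DMSO, then 24 hr at 37 C. One-Glo reagent was added and luminescence read after 30 min at room temperature.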

[15] = molecular target: Nuclear receptor subfamily 1 group I member 2 (Homo sapiens) (UniProt O75469); assay: CYP3A4 induction through human pregnane X receptor (PXR) by small molecules, qHTS assay (AID 1346984); further: nearly all actives have a fitted effect of over 40% in size
How it was run: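 HepG2-derived DPX-2 line carrying PXR plus a CYP3A4-promoter luciferase reporter; cells plated 5 hr, compound-exposed 24 hr at 37C. CYP3A4 activity probed with 3uM (final) Luciferin-IPA for 3hr, then luciferase read after One-Glo.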

[16] = molecular target: Nuclear receptor subfamily 1 group I member 2 (Homo sapiens) (UniProt O75469); assay: Human pregnane X receptor (PXR) activation by small molecules, qHTS assay (AID 1346985); further: nearly all actives have a fitted effect of over 40% in size
How it was run: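 DPX-2 cells (HepG2 co-transfected with a PXR response element and a CYP3A4-promoter luciferase construct) were seeded at 2,000 per well, rested 5 hr at 37C, then exposed to DMSO-dissolved compounds for 24 hr. Activation was read as luciferase luminescence.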

[17] = molecular target: Progesterone receptor (Homo sapiens) (UniProt P06401); assay: qHTS assay to identify small molecule agonists of the progesterone receptor (PR) signaling pathway (AID 1346784; calls by dose curve; further: nearly all actives have a fitted effect of over 30% in size)
Chain of Progesterone receptor (Homo sapiens) (P06401 whole entry, looked up): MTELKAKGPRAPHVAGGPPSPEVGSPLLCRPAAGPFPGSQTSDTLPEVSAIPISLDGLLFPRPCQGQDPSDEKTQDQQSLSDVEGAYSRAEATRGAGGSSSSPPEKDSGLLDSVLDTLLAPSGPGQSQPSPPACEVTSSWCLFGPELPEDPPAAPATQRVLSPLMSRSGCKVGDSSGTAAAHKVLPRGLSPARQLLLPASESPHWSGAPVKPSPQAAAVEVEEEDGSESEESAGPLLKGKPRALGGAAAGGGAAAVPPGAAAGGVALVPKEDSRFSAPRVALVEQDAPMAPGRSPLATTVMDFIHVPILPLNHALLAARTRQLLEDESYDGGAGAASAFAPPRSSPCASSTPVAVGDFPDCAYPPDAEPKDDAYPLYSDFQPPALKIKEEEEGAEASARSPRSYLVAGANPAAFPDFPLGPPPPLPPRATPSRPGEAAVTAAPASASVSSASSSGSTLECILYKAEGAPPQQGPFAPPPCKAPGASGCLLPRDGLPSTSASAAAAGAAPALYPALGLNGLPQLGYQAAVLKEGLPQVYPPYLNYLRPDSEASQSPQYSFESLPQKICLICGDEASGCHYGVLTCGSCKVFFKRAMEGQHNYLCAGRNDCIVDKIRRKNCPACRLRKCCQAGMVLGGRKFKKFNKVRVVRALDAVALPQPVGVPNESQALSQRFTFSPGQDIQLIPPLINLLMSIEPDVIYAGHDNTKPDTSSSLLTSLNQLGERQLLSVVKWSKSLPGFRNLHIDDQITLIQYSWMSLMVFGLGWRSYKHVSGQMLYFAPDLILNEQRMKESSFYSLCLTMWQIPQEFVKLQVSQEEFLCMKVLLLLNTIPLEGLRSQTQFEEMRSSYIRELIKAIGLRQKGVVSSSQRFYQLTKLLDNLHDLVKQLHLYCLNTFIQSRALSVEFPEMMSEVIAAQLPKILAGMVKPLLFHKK
How it was run: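 Using charcoal-stripped serum (2%) to limit endogenous steroids, PR-UAS-bla HEK 293T cells received compounds for 16 hr at 37C after 6 hr plating; beta-lactamase FRET fluorescence was recorded following 2 hr substrate loading at room temperature.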

[18] = molecular target: Progesterone receptor (Homo sapiens) (UniProt P06401); assay: qHTS assay to identify small molecule antagonists of the progesterone receptor (PR) signaling pathway (AID 1346795; active means well fitted inhibition curve with a large enough effect in the signal ratio in the repeat runs, not every such curve was filed as active; the % refers to the signal ratio; further: potency means the concentration at half of the fitted maximal effect)
How it was run: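 Inhibition of R5020-induced (1 nM final) beta-lactamase reporter signal in PR-UAS-bla HEK293T cells was scored by FRET fluorescence after overnight (16 hr) compound treatment.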

[19] = molecular target: Thyrotropin-releasing hormone receptor (Homo sapiens) (UniProt P34981); assay: qHTS assay to identify small molecule antagonists of the thyrotropin-releasing hormone receptor (TRHR) signaling pathway (AID 1346877; active means well fitted inhibition curve with a large enough effect in the repeat runs, not every such curve was filed as active; further: series mostly up to about 51 µM)
Chain of Thyrotropin-releasing hormone receptor (Homo sapiens) (P34981 whole entry, looked up): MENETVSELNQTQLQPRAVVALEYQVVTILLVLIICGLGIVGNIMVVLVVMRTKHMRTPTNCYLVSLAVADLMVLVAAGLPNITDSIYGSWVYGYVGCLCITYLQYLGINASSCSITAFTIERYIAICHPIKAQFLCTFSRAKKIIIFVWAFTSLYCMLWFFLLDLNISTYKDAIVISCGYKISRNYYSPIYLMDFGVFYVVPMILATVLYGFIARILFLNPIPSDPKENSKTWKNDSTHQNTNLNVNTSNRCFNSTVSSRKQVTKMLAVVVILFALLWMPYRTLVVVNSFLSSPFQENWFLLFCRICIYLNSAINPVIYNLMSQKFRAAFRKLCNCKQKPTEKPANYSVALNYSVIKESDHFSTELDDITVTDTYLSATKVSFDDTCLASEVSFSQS
How it was run: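 HEK293/TRHR cells, 18 h, 37 °C; Ca2+ dye 2 h; cpd 5 min RT; TRH 1 nM final; fluorescence read 3 min, 1 s intervals; 15 concs, triplicate.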

[20] = molecular target: Thyrotropin-releasing hormone receptor (Homo sapiens) (UniProt P34981); assay: qHTS assay to identify small molecule agonists of the thyrotropin-releasing hormone receptor (TRHR) signaling pathway (AID 1346891; calls by dose curve;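 further: HEK293 cells expressing TRHR with calcium dye readout; series mostly up to about 58 µM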)
How it was run: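 In 1536-format, 1500 TRHR-Hek293 cells per well grew 18 h, took up calcium dye for 2 h at 37 °C, received compound, and were read kinetically; 15-point titrations, triplicates.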

Row | SMILES | Potency [1] | Potency [2] | Potency [3] | Potency [4] | Potency [5] | Potency [6] | outcome [7] | Potency [8] | Potency [9] | Potency [10] | Potency [11] | Potency [12] | Potency [13] | max activation [14] | Potency [15] | outcome [16] | Potency [17] | Potency [18] | Potency [19] | Potency [20]
1 | CC(=O)CCC(=O)O | inactive | inactive | inactive | inactive | inactive | inactive | inactive | inactive | inactive | inactive | inactive | inactive | inactive | -1.2% (inactive) | inactive | inactive |  |  |  | 
2 | O=CC(=O)c1ccccc1 |  | inactive | inactive | inactive | inactive | inactive | inactive | inactive | inactive |  | inactive | inactive | inactive |  |  |  | inactive | inactive | inactive | 
3 | C[C@](N)(Cc1ccc(O)c(O)c1)C(=O)O |  | inactive and 54.3 µM (active) | inactive | inactive | inactive | inactive | inactive | inactive | inactive | inactive | inactive | inactive | inactive | -6.56% (inactive) | inactive | inactive | inactive | inactive | inactive | 
4 | COc1ccc(C(Cl)=C(c2ccc(OC)cc2)c2ccc(OC)cc2)cc1 |  | inactive | inactive |  | inactive | inactive | inactive | inactive | inactive | inactive | inactive | inactive |  |  |  |  | inactive | 6.82 µM (active) and 5.45 µM (active) and 4.22 µM (active) | inactive | inactive
5 | CC(C)C(=O)Nc1ccc([N+](=O)[O-])c(C(F)(F)F)c1 | inactive |  | inactive | inactive | inactive | inactive | inactive | 50.1 µM (active) and inactive | inactive | 44.5 µM (active) and 54.5 µM (active) and 26.6 µM (active) | inactive | inactive | 35.4 µM (active) and 34.4 µM (active) and 29.8 µM (active) |  |  |  | inactive | 25 µM (active) | inactive | 
6 | Cn1c(=O)c2c(ncn2C)n(C)c1=O |  | 61.9 µM (active) and inactive | inactive | inactive | inactive | inactive | inactive | 39.8 µM (active) and inactive | inactive | 61.9 µM (active) and inactive | inactive | 61.9 µM (active) and inactive |  |  |  |  | inactive | inactive |  | 
7 | COc1ccc(OC(F)(F)F)cc1CN[C@H]1CCCN[C@H]1c1ccccc1 |  | inactive | 30.6 µM (active) | 24.3 µM (active) | inactive | inactive |  | 54.5 µM (active) |  | 61.1 µM (active) | inactive |  | 4.86 µM (active) |  |  |  | inactive |  |  | 
